The values that follow come from PubChem BioAssay (NCATS).

SMILES strings stand for the structures. Inconclusive results are not listed. Where a call stands in place of a potency, no number is given. Calls of active or inactive are those of the source. Calls follow the shape of the dose curve; as a rule, active = well fitted cell-killing curve with a large enough effect; inconclusive = small, poorly fitted or top-dose-only effect; inactive = no such curve, though single readings can be large or run the other way.
Potency is read from the fitted curve at half-maximal effect.

The nature of this test: qHTS of pediatric cancer cell lines to identify multiple opportunities for drug repurposing: Primary screen for Rh41 cells (AID 1347108). Also: nearly all actives have a fitted effect of over 70% in size.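 As to activity change, negative = cytotoxic: luminescence drop marks cytotoxic hits.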 Particulars: Rh41 rhabdomyosarcoma viability, CellTiter-Glo luminescence, 48 h; series mostly up to 46 µM. The text has this: Drug repurposing or repositioning has been offered as a strategy for drug development in oncology programs. This approach has special potential for childhood cancers and other rare or orphan diseases, where the expected return on new drug development has been a disincentive to pharmaceuticals. […] In this project we exploit the poly-pharmacology of drugs to discover new indications via phenotypic screening of a panel of 19 well-characterized cell lines derived from solid tumors seen in children and adolescents. The goal is to identify approved drugs with previously unrecognized anticancer properties that has the potential to reveal new mechanisms and biological processes involved in carcinogenesis or drug resistance. We employed a titration-based paradigm (quantitative high-throughput screening or qHTS), where all compounds were tested at multiple concentrations for their effect on cell viability. Concentration-response curves (CRCs) were derived directly from the primary screen, and both potency and efficacy values were used to identify compounds with robust bioactivity profiles. We screened the NIH Chemical Genomics Center (NCGC) Pharmaceutical Collection (NPC) and Mechanism Interrogation Plate (MIPE) small molecule collections of approved and investigational compounds against these cell lines; and measured metabolically active cells after 48 hours of compound treatment as a proxy for cell viability. […] Assay Submitter: Nathalia J. Martinez, National Center for Advancing Translational Sciences, National Institutes of Health, Rockville, MD, USA; email: natalia.martinez@nih.gov Shen, M et al. Quantitative high-throughput phenotypic screening of pediatric cancer cell lines identifies multiple opportunities for drug repurposing. Oncotarget 2017 Dec 19;9(4):4758-4772. PMID 29435139.
The cells were obtained from University of North Carolina (UNC), Pediatric Preclinical Testing Program (PPT), and Coriell Institute (CI). qHTS cell viability assay: Cells were assayed in growth media at a density of 500-1,000 cells/well. Five microliters of cells were dispensed into 1,536-well, white, solid-bottom, TC-treated plates (Greiner Bio One) using a multidrop dispenser and incubated at 37 degrees C, 5% CO2, under a humidified atmosphere for 5 hours. Twenty-three nanoliters of compounds and controls (neutral control DMSO or positive control bortezomib at final concentration of 2.3 µM) were subsequently transferred by Kalypsys pintool. For primary screens, the MIPE collection was tested at 11-point dilutions (final concentrations range from 0.78 nM to 46 µM) and the NPC collection at 8-point dilutions (final concentrations range from 0.59 nM to 46 µM). Compounds tested in follow-up screens were assayed at 11-point dilutions. Cells were incubated for 48 hours, followed by addition of 3 µL of CellTiter-Glo (Promega). After a 15 min incubation at room temperature, samples were analyzed for luminescence intensity using a ViewLux High-throughput CCD imager equipped with clear filters.
Take `C[C@H]1[C@H](NC(=O)/C(=N/OC(C)(C)C(=O)O)c2csc(N)n2)C(=O)N1S(=O)(=O)O` (stereo in doubt): the Potency result was “inactive”.
Take `COc1ccc(C2C(=O)c3ccccc3C2=O)cc1`: the Potency result was “inactive”.
On the same count and under the same terms, as for `CC1(C)O[C@@H]2C[C@H]3[C@@H]4CCC5=CC(=O)CC[C@]5(C)[C@@]4(F)[C@@H](O)C[C@]3(C)[C@]2(C(=O)CCl)O1`, the entry is “inactive”; as for `CCN(CCCc1ccccc1)CCCc1ccccc1`, “inactive”.
On to `CCCCc1nc(Cl)c(CO)n1Cc1ccc(-c2ccccc2-c2nn[nH]n2)cc1`, for which the Potency result is “inactive”.
Still for that read-out and setting: then `CC(=O)Oc1ccc(C(c2ccc(OC(C)=O)cc2)c2ccccn2)cc1`, with “inactive”; and `O=C1OC2(c3ccc(O)cc3Oc3cc(O)ccc32)c2ccccc21`, with “inactive”; and `CC(=O)Nc1c(I)cc(I)c(C(=O)O)c1I`, with “inactive”.
Same read-out and setting: then `CN1CCN(C(c2ccccc2)c2ccccc2)CC1`, with “inactive”; and `Cc1cc(N)c2cc(NC(=O)Nc3ccc4nc(C)cc(N)c4c3)ccc2n1`, with “inactive”.
In the case of `COc1cc(OC)cc(OC)c1`, the Potency entry is “inactive”.
Turning to `CO/N=C1\CN(c2nc3c(cc2F)c(=O)c(C(=O)O)cn3C2CC2)CC1CN` (stereo not given), the Potency entry is “inactive”.
For `N[C@H](Cc1c[nH]c2ccccc12)C(=O)O`, the Potency result is “inactive”.
Same read-out and setting: as for `OC[C@@H](O)[C@@H](O[C@@H]1O[C@H](CO)[C@H](O)[C@H](O)[C@H]1O)[C@H](O)[C@@H](O)CO`, the entry is “inactive”.
On to `CCCCCCCCCCCCCCNCCO`, for which the Potency result is “inactive”.
With `CC(C)COC(=O)c1ccc(N)cc1`, the Potency entry is “inactive”.
Regarding `CCOc1ccc2nc3cc(N)ccc3c(N)c2c1`, the Potency is 18.8 µM (active).
Consider `C[n+]1c2cc(N)ccc2cc2ccc(N)cc21` (tested in a mixture with another compound), for which the Potency is 16.8 µM (active).
For the compound `Cc1ccc(Nc2c(F)cccc2Cl)c(CC(=O)O)c1`, the Potency result was “inactive”.
`COC(=O)CCc1ccc(OCC(O)CNC(C)C)cc1` (stereo not given): the Potency entry is “inactive”.
On to `COc1cc(N)c(Cl)cc1C(=O)NC1CCN(CCCOc2ccc(F)cc2)CC1OC` (stereo not given), for which the Potency result was “inactive”.
Turning to `Oc1cc(O)c2c(c1)O[C@H](c1ccc(O)c(O)c1)[C@H](O)C2`, the Potency result is “inactive”.
Turning to `C[C@]12CC[C@@H]3c4ccc(O)cc4CC[C@H]3[C@@H]1C[C@@H](O)[C@@H]2O`, the Potency entry is “inactive”.
Consider `c1ccc(OCc2ccc(CCCN3CCOCC3)cc2)cc1`, for which the Potency entry is “inactive”.
Consider `CC(O)C(=O)O` (stereo not given), for which the Potency entry is “inactive”.
As for `NCCCC[C@H](N[C@@H](CCc1ccccc1)C(=O)O)C(=O)N1CCC[C@H]1C(=O)O`, the Potency result was “inactive”.
Take `COc1cc(/C=C/C(=O)O[C@H]2CC[C@]34C[C@]35CC[C@]3(C)[C@@H]([C@H](C)CCC=C(C)C)CC[C@@]3(C)[C@@H]5CC[C@H]4C2(C)C)ccc1O`: the Potency entry is “inactive”.
As to `C[C@]12C=CC(=O)C=C1CC[C@@H]1[C@@H]2[C@@H](O)C[C@@]2(C)[C@H]1CC[C@]2(O)C(=O)CO`, the Potency result was “inactive”.
Turning to `CC1(C)O[C@@H]2C[C@H]3[C@@H]4C[C@H](F)C5=CC(=O)C=C[C@]5(C)[C@H]4[C@@H](O)C[C@]3(C)[C@]2(C(=O)CO)O1`, the Potency result is “inactive”.
Consider `CCCOC(C(=O)OC1CCN(C)CC1)(c1ccccc1)c1ccccc1`, for which the Potency result was “inactive”.
Turning to `CCOC(=O)/C=C(C)/C=C/C=C(C)/C=C/c1c(C)cc(OC)c(C)c1C`, the Potency result is “inactive”.
For the compound `Cc1c(C)n(CCN(C)C)c2ccc(C(=O)OCCN(C)C)cc12`, the Potency entry was “inactive”.
Regarding `O=C1OCCN1/N=C/c1ccc([N+](=O)[O-])o1`, the Potency entry is “inactive”.
Take `CN(C)C(=S)SC(=S)N(C)C`: the Potency is 0.944 µM (active).
Take `CNC(=O)CN(CCN(CCN(CC(=O)[O-])CC(=O)NC)CC(=O)[O-])CC(=O)[O-].O.[Gd+3]`: the Potency entry is “inactive”.
For the compound `C=CCc1ccc(O)c(OC)c1`, the Potency result is “inactive”.
Regarding `CC(Cc1ccccc1)(NC(=O)CN)c1ccccc1` (stereo not given), the Potency result is “inactive”.
For `C[C@]12CCC(=O)C=C1CC[C@H]1[C@@H]3CC[C@](O)(C(=O)CO)[C@@]3(C)C[C@H](O)[C@@]12F`, the Potency result was “inactive”.
As for `CC(C)(C)CC(C)(C)c1ccc(OCCOCC[N+](C)(C)Cc2ccccc2)cc1`, the Potency was 16.8 µM (active).
For the compound `Nc1ccc(/C=C/c2ccc(N)cc2S(=O)(=O)O)c(S(=O)(=O)O)c1`, the activity change, negative = cytotoxic is 37.3% [at 0.597 µM] (inactive).
